PubChem BioAssay (Tox21)
Records with an inconclusive call do not appear. A call without a number means that no potency is given here. The source made the active and inactive calls. The call rests on the fitted dose curve; in most records, active means well fitted curve in the direction sought with a large enough effect in the repeat runs; inconclusive means weak or mixed curves; inactive means no such curve, though single readings can be large; an effect the other way counts as inactive or inconclusive.

Assay: qHTS RealTime-Glo MT Cell Viability Assay in HEK293 cells - 0 hour (AID 1224880); further: top concentration of the series differs between compounds; nearly all actives have a fitted effect of over 45% in size
Settings: RealTime-Glo luminescence; series mostly up to 76.8 µM
How it was run: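 Luminescence readout at each listed time point; HEK293, 600 cells/well, RealTime-Glo MT reagent added with cells; compounds pinned (23 nL in DMSO) after 5 h at 37 C; continuous culture at 37 C.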

SMILES	Potency
O=Cc1c2ccccc2c(Cl)c2ccccc12	inactive
CCCCCCCC/C=C\CCCCCCCCO	inactive
Nc1nnc(-c2ccc([N+](=O)[O-])o2)o1	inactive
CC1(C)[C@@H](OC(=O)CCC(=O)O)CC[C@]2(C)[C@H]3C(=O)C=C4[C@@H]5C[C@@](C)(C(=O)O)CC[C@]5(C)CC[C@@]4(C)[C@]3(C)CC[C@@H]12	inactive
FC(F)(F)c1ccccc1Cl	inactive
O[C@@H]1CO[C@H]2[C@@H]1OC[C@@H]2O	inactive
Nc1cccc2c1CN(C1CCC(=O)NC1=O)C2=O (centres undefined)	inactive
CCCCN1CCCC1C(=O)Nc1c(C)cc(C)cc1C (centres undefined)	inactive
Cc1ccc(C(C)(C)O)cc1	inactive
CC/C=C1/OC(=O)c2ccccc21	inactive
O=c1cc(-c2ccccc2)oc2cc(O)cc(O)c12	inactive
OCCOCC#CCOCCO	inactive
CN1C(=O)c2ccccc2C1=O	inactive
CCN(CC)CCNC(=O)COc1ccc(OC)cc1	inactive
CC(CC1c2ccccc2CCc2ccccc21)CN(C)C (centres undefined)	inactive
CCOc1ccccc1O[C@H](c1ccccc1)[C@H]1CNCCO1	inactive
CC(=O)N/N=C/c1ccc([N+](=O)[O-])o1	inactive
C[C@]12CC[C@@H]3c4ccc(O)cc4CC[C@H]3[C@@H]1CC[C@@H]2OC(=O)CCC1CCCC1	inactive
CCC1NC(=O)c2cc(S(N)(=O)=O)c(Cl)cc2N1 (centres undefined)	inactive
CCC1CO1 (centres undefined)	inactive
CC(C)(C)C(=O)C(=O)O	inactive
Oc1ccc(Cl)c2cccnc12	inactive
O=C(O)c1ccc(OCCCOc2ccc(C(=O)O)cc2)cc1	inactive
CC1=Nc2ccc3ccccc3c2C1(C)C	inactive

Assay: A CellTox Green Cytotoxicity Assay to monitor cytotoxicity in HEK293 cells - 32 hour (AID 1224881); further: nearly all actives have a fitted effect of over 40% in size; further: potency means the concentration at half of the fitted maximal effect
Settings: CellTox Green fluorescence; series mostly up to 76.8 µM
How it was run: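 Read-out: fluorescence of a cell-impermeant cyanine dye staining DNA of dead cells, proportional to cytotoxicity. HEK293, 600 cells/well with reagent, compound (23 nL DMSO) added after 5 h; reads at 0, 8, 16, 24, 32, 40 h.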

SMILES	Potency
CN1CCCN=C1COC(=O)C(O)(c1ccccc1)C1CCCCC1 (centres undefined)	inactive
CC(C)=CCC1C(=O)N(c2ccccc2)N(c2ccccc2)C1=O	inactive
CCn1cc(C(=O)O)c(=O)c2cc(F)c(N3CCNCC3)cc21	inactive
O=C1Cc2ccccc2N1c1c(Cl)cccc1Cl	inactive
O=C1c2ccccc2C(=O)C1c1nc2ccccc2c(Br)c1O	inactive
COc1ccccc1N1CCN(CC(O)COc2cccc3ccccc23)CC1 (centres undefined)	inactive
COc1ccccc1Oc1c(NS(=O)(=O)c2ccc(C(C)(C)C)cc2)nc(-c2ncccn2)nc1OCCO	inactive
C[C@@H](O)[C@H]1C(=O)N2C(C(=O)O)=C([C@H]3CCCO3)S[C@H]12	inactive
CCC(=O)OC	inactive
CCCCCCCCCI	inactive
C[C@@]12CCC[C@H]1[C@@H]1CC[C@H]3C[C@@H](O)CC[C@]3(C)[C@H]1CC2	inactive
Clc1ccc(Nc2nnc(Cc3ccncc3)c3ccccc23)cc1	inactive
O=[N+]([O-])c1ccc(O/N=C/c2cc(Br)c(O)c(Br)c2)c([N+](=O)[O-])c1	inactive
CCOC(=O)c1ccc(I)cc1	35 µM (active)
COC(=O)[C@H]1[C@H]2C[C@@H]3c4[nH]c5cc(OC)ccc5c4CCN3C[C@H]2C[C@@H](OC(=O)/C=C/c2ccc(O)c(OC)c2)[C@@H]1OC	19 µM (active)
CC[C@]1(O)C[C@H]2CN(CCc3c([nH]c4ccccc34)[C@@](C(=O)OC)(c3cc4c(cc3OC)N(C=O)[C@H]3[C@@](O)(C(=O)OC)[C@H](OC(C)=O)[C@]5(CC)C=CCN6CC[C@]43[C@@H]65)C2)C1	inactive
O=Cc1c2ccccc2c(Cl)c2ccccc12	inactive
CCCCCCCC/C=C\CCCCCCCCO	inactive
Nc1nnc(-c2ccc([N+](=O)[O-])o2)o1	inactive
CC1(C)[C@@H](OC(=O)CCC(=O)O)CC[C@]2(C)[C@H]3C(=O)C=C4[C@@H]5C[C@@](C)(C(=O)O)CC[C@]5(C)CC[C@@]4(C)[C@]3(C)CC[C@@H]12	inactive

SMILES	Potency
FC(F)(F)c1ccccc1Cl	inactive
O[C@@H]1CO[C@H]2[C@@H]1OC[C@@H]2O	inactive
Nc1cccc2c1CN(C1CCC(=O)NC1=O)C2=O (centres undefined)	inactive
CCCCN1CCCC1C(=O)Nc1c(C)cc(C)cc1C (centres undefined)	16.9 µM (active)
Cc1ccc(C(C)(C)O)cc1	inactive
CC/C=C1/OC(=O)c2ccccc21	inactive
O=c1cc(-c2ccccc2)oc2cc(O)cc(O)c12	inactive
OCCOCC#CCOCCO	inactive
CN1C(=O)c2ccccc2C1=O	inactive
CCN(CC)CCNC(=O)COc1ccc(OC)cc1	inactive
CC(CC1c2ccccc2CCc2ccccc21)CN(C)C (centres undefined)	inactive
CCOc1ccccc1O[C@H](c1ccccc1)[C@H]1CNCCO1	inactive
CC(=O)N/N=C/c1ccc([N+](=O)[O-])o1	inactive
C[C@]12CC[C@@H]3c4ccc(O)cc4CC[C@H]3[C@@H]1CC[C@@H]2OC(=O)CCC1CCCC1	54.9 µM (active)
CCC1NC(=O)c2cc(S(N)(=O)=O)c(Cl)cc2N1 (centres undefined)	inactive
CCC1CO1 (centres undefined)	inactive
CC(C)(C)C(=O)C(=O)O	inactive
Oc1ccc(Cl)c2cccnc12	inactive
O=C(O)c1ccc(OCCCOc2ccc(C(=O)O)cc2)cc1	inactive
CC1=Nc2ccc3ccccc3c2C1(C)C	inactive
